Measured values from PubChem BioAssay (NCI).
About 79,000 compounds went through this panel and 15% of them were active in at least one assay; those are over-represented in the sample as a whole. Activity calls are given as the source filed them. No stated cut-off is given here; in the data, active means growth inhibition above about 70%; inactive means the rest.

Assay: NCI Yeast Anticancer Drug Screen. Data for the bub3 strain (AID 167)
Details: S. cerevisiae bub3 mutant strain, at 50.0 µM, stronger effect = higher value
Summary of the method: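 Whole-cell yeast assay. The mutant strain was incubated with compounds, and growth inhibition was determined by comparison with vehicle-treated cells.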

Compound	growth inhibition
Cn1c(N)c(C(=O)/C=C/c2ccccc2)c(=O)n(C)c1=O	-3.85% (inactive)
CCc1c(CBr)c(=O)[nH]c2ccccc12	1.3% (inactive)
CN1CCCC1	16.6% (inactive)
COc1ccccc1N=Nc1c(O)n(-c2ccccc2C)c(=S)n(-c2ccccc2OC)c1=O	-3.95% (inactive)
C=CCC12CC(O)C(O)CC1(OC)OC(c1cc(OC)c(OC)c(OC)c1)C2C (stereo not drawn)	4.35% (inactive)
Cc1ccccc1NC(=O)CS	29.2% (inactive)
COc1ccc(N=C2[Se]C(=NC(=O)c3ccccc3)N(c3ccc(OC)cc3)C2=Nc2ccc(OC)cc2)cc1	1.3% (inactive)
Cc1cccnc1NCc1ccccn1	1.75% (inactive)
Cc1csc2c1-n1cccc1C2=O	-19.4% (inactive)
CCn1cc(C(=O)O)c(=O)c2ccc(-c3ccncc3)cc21	17% (inactive)
Cc1cccc(C(=O)O)c1N	-33.6% (inactive)
C/C=C(\C)c1cc(O)c(C)c2c1Oc1cc(O)c(Cl)c(C)c1C(=O)O2	93.5% (active)
CCN(CC)c1cc2c(cc1Br)-c1ccccc1C2=O	7.95% (inactive)
CC1(C)CC(C)(C)CC(O)(C2(O)CC(C)(C)CC(C)(C)C2)C1	-5.4% (inactive)
Nc1nc(Br)nc2ncn(C3CC(O)C(CO)O3)c12 (stereo not drawn)	-0.85% (inactive)
C/C(=N\NC(N)=O)c1sc(-c2nc(C)c(/C(C)=N/NC(N)=O)s2)nc1C	-16.1% (inactive)
O=C1c2ccccc2C(=O)N1Cl	2.2% (inactive)
NC(=O)C(NN=C1c2ccccc2-c2ccccc21)(c1ccccc1)c1ccccc1	0.05% (inactive)
